In PubChem BioAssay (NCI):
About 83,000 compounds went through this panel and 20% of them were active in at least one assay; those are over-represented in the sample as a whole.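 Compound tested at a single concentration for 48 hours in 96-well plates; a percent growth value below 10 was scored as active.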 Calls of active or inactive are those of the source.

The compounds below were run on U251 CNS (assay: NCI-60 one-dose screen, 48 h (100 = growth as untreated, 0 = no growth, -100 = all killed)). Details: 10 µM.
In the case of `CCOS(=O)(=O)c1c(C(C)C)cc(C(C)C)cc1C(C)C`, the growth is reported as 98.6% (inactive).
For `CC(C)CCN(CCC(C)C)CC(=O)Nc1ccc(S(=O)(=O)c2ccc(NC(=O)CN(CCC(C)C)CCC(C)C)cc2)cc1`, the growth was 10.5% (inactive).
For `O=C(N/N=C/c1cc([N+](=O)[O-])ccc1O)c1cccc2ccccc12`, the growth was 29.8% (inactive).
In the case of `COc1cc(Cc2cc(-c3ccccc3)n[nH]c2=O)cc(OC)c1OC`, the growth is reported as 48.7% (inactive).
For `C1CN(CC2CCC(CN3CCOCC3)O2)CCO1` (stereo not given), the growth was 108% (inactive).
For `Cc1cc(=O)n2nnc3cc(Cl)c(Cl)cc3n12`, the growth was 94.8% (inactive).
`CC(=O)N[C@H](C(=O)N[C@@H](CCCNC(=N)N)C(=O)N[C@@H](CCCCN)C(=O)N[C@@H](CCCNC(=N)N)C(=O)N[C@]1(C)CCCCCC/C=C\CCC[C@@](C)(C(=O)N[C@@H](CCCNC(=N)N)C(=O)N[C@@H](CCC(=O)O)C(=O)N[C@@H](CC(C)C)C(=O)N[C@H](C(=O)N[C@@H](CCC(=O)O)C(N)=O)C(C)C)NC(=O)[C@H](CCC(N)=O)NC(=O)[C@H](CC(C)C)NC(=O)[C@H](CC(C)C)NC(=O)[C@H](CCCNC(=N)N)NC(=O)[C@H](CCCNC(=N)N)NC(=O)[C@H](CC(C)C)NC1=O)C(C)C` was tested, and the growth was -40.9% (active).
With `Cc1ccc(/C=C2/C(=O)N(C)c3ccc(S(=O)(=O)Nc4ccc(C(C)(C)C)cc4)cc32)s1` the growth was 62.6% (inactive).
For `CC(=O)[C@H]1CC[C@]2(C)[C@@H]1CC[C@@H]1[C@@]3(C)CC(CCC#N)(CCC#N)C(=O)C(C)(C)[C@@H]3CC[C@]12C`, the growth was 102% (inactive).
In the case of `O=C(CCn1cnc2c(cc(-c3ccccc3)n2-c2ccccc2)c1=O)Nc1ccc(F)cc1`, the growth is reported as 70.9% (inactive).
In the case of `Cc1c(Cl)cccc1NC(=O)CN1CCOCC1`, the growth is reported as 106% (inactive).
For `CC(C)(C)OC(=O)CN1CCc2c(sc3ncnc(N/N=C/c4cccc5ccccc45)c23)C1`, the growth was 45.7% (inactive).
With `CCn1c(SCc2ccc(C)cc2)nnc1-c1nn(-c2ccc(Cl)cc2Cl)c(-c2ccc(Cl)cc2)c1C` the growth was 14.4% (inactive).
For `O=C(Nc1nc(-c2ccccc2)nc2c1sc(=S)n2-c1ccccc1)C(F)(F)F`, the growth was 90.6% (inactive).
For `Cc1c[nH]c(=O)n(Cc2nnc(CCC(=O)c3nc4ccccc4[nH]3)o2)c1=O`, the growth was 16.6% (inactive).
For `CCCCN(CCCC)C(=O)[C@H](CC)[C@@H]1CC[C@@H](C)[C@@H]([C@H](C)[C@@H](O)[C@@H](C)C(=O)[C@H](CC)C2O[C@]3(C=CC(=O)[C@]4(CC[C@@](C)([C@H]5CC[C@](O)(CC)[C@H](C)O5)O4)O3)[C@H](C)C[C@@H]2C)O1` (stereo not given in full), the growth was 32.7% (inactive).
`CCN(CC)CCOc1cccc2c1C(=O)c1ccccc1C2=O` was tested, and the growth was 93.4% (inactive).
For `COc1cc(OC)c2c(=O)c(O)c(-c3ccccc3)oc2c1`, the growth was 47.1% (inactive).
In the case of `COc1ccc(-c2cc(-c3ccccc3)nc(SCCCC(=O)NO)n2)cc1`, the growth is reported as -24.5% (active).
`COc1cc(-c2nn(-c3ccc(NC(=O)NCCNS(=O)(=O)c4ccc(F)cc4)cc3)cc2-c2ccncc2)ccc1Cl` was tested, and the growth was 4.44% (active).
With `Cc1[nH]c2ccccc2c1/C=N/Nc1ncnc2sc3c(c12)CCN(CC(=O)OC(C)(C)C)C3` the growth was 78.2% (inactive).
With `O=C1CSC(=S)N1/N=C/c1ccc(Cl)s1` the growth was 99.3% (inactive).
With `O=C(CC(CC(=O)c1ccccc1)c1ccccc1O)c1ccccc1` the growth was 92% (inactive).
For `CCOC(=O)c1cc(C(=O)c2cc(OC)cc(OC)c2)n2nc(C)ccc12`, the growth was 23.1% (inactive).
With `CCCc1cn(CC(=O)Nc2nc3ccccc3s2)nn1` the growth was 97.8% (inactive).
With `CC(CN(C)C)Oc1ccc(OC(C)CN(C)C)c2c1C(=O)c1ccccc1C2=O` (stereo not given) the growth was 30.1% (inactive).
In the case of `COc1cc(-c2nn(-c3cccc(NC(=O)NCCNC(=O)c4cccc(C(F)(F)F)c4)c3)cc2-c2ccncc2)ccc1Cl`, the growth is reported as 28.4% (inactive).
In the case of `Cc1ccc(NCCNCC(C)(C)O)c2c(=O)c3ccc(Cl)cc3sc12`, the growth is reported as -74.5% (active).
`CNS(=O)(=O)Oc1ccc(-c2sc3cc(OS(=O)(=O)NC)ccc3c2C(=O)c2ccc(OCCN3CCCCC3)cc2)cc1` was tested, and the growth was 66.9% (inactive).
In the case of `CN(C)CCOc1ccccc1NC1=C(Cl)C(=O)C(Nc2ccccc2OCCN(C)C)=C(Cl)C1=O`, the growth is reported as 68.6% (inactive).
With `COc1cc(-c2nn(-c3cccc(NC(=O)CCNc4ccc(N5CCOCC5)cc4)c3)cc2-c2ccncc2)ccc1Cl` the growth was 24% (inactive).
`C=CCSC(CC)(CC)C(=O)NC` was tested, and the growth was 101% (inactive).
`Cc1c(Cl)cccc1NC(=O)CCCl` was tested, and the growth was 91% (inactive).
With `CC(=O)C1N=NCC1c1ccccc1` (stereo not given) the growth was 110% (inactive).
For `CCN(CC)CCOc1cccc2c1C(=O)c1cccc(OCCN(CC)CC)c1C2=O`, the growth was 24.8% (inactive).
In the case of `CC(C)(C)OC(=O)CN1CCc2c(sc3ncnc(N/N=C/c4ccccc4Br)c23)C1`, the growth is reported as 77.9% (inactive).
In the case of `N#CCc1csc(Cc2ccccc2)n1`, the growth is reported as 103% (inactive).
For `Clc1ccc(C2=NN=C3C(Cc4ccccc4)=Nc4ccccc4N3C2)cc1`, the growth was 62.1% (inactive).
With `CCN(CC)CC(=O)N(CC)c1ccc(C)c(Cl)c1` the growth was 87% (inactive).
`COc1cc(-c2csc(NC(=O)Nc3ccc(Cl)c(C(F)(F)F)c3)n2)cc(OC)c1OC` was tested, and the growth was -9.73% (active).
